# About 150 (0.052%) of roughly 290,000 compounds were called active.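 Rule for the calls: active = inhibition of at least 50% with at least 30 cells and total cytoplasm GFP at most 10,000,000; inconclusive = under 30 cells or total GFP of 10,000,000 plus; inactive = the rest.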 The full list was thinned out, with actives kept by preference. Measured potencies and affinities stand elsewhere.
# Biological target: G-protein coupled receptor 35 (Homo sapiens) (UniProt Q9HC97)
# Test: inhibition of zaprinast-stimulated GPR35 beta-arrestin translocation – imaging, U2OS, beta-arrestin-GFP, zaprinast agonist, primary screen (AID 2058)
# Conditions: zaprinast antagonism, at 10 µM, active compounds read high
# G-protein coupled receptor 35 (Homo sapiens), sequence (Q9HC97 whole entry, looked up): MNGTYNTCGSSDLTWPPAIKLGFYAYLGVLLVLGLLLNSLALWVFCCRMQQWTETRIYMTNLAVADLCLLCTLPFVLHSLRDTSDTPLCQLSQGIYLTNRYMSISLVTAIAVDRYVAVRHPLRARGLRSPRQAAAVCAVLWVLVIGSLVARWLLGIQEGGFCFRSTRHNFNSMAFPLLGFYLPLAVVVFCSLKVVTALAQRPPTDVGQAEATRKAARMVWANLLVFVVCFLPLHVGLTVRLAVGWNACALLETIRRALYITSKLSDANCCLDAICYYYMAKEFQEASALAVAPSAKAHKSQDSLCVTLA
row,Structure (SMILES),inhibition
1,S=c1[nH]nc(COc2ccccc2)n1/N=C/c1c(Cl)cccc1Cl,0.3% (inactive)
2,COc1cccc(CN2CCN(Cc3cccc4nonc34)CC2CCO)c1 (stereo not given),8.1% (inactive)
3,NS(=O)(=O)c1cccc(C(=O)NC2CCSc3ccccc32)c1 (stereo not given),-7.4% (inactive)
4,COCCNC(=O)CSc1nc2ccc(N3CCOCC3)cc2c(=O)n1CCc1ccccc1,-7.7% (inactive)
5,Cc1ccc(C(=O)C(C)OC(=O)c2cc3cc([N+](=O)[O-])ccc3oc2=O)cc1 (stereo not given),-8.8% (inactive)
6,COc1ccc(/C=C2\OC(=S)N(C)C2=O)cc1,22.6% (inactive)
7,O=Cc1[nH]c2ccccc2c1N(C(=O)CCl)c1ccccc1,-1.1% (inactive)
8,C[n+]1ccc(/C=C/c2c[nH]c3ccc(F)cc23)cc1,-4.5% (inactive)
9,C[C@@H]1CC=C[C@H]2[C@H]1C(=O)N(Cc1ccccc1)[C@H]2c1ccc(F)c(-c2ccc(N(C)C)cc2)c1,17.6% (inactive)
10,CC(=O)n1cc(N(C(=O)CCl)c2ccc([N+](=O)[O-])cc2)c2ccccc21,-2.4% (inactive)
11,C(/C=C/C=C/Nc1ccccc1)=Nc1ccccc1,90.5% (active)
12,CCN1/C(=C/C=C/C=C/c2sc3ccccc3[n+]2CC)Sc2ccccc21,58.9% (inactive)
13,O=S(=O)(Nc1ccc(N=Nc2ccccc2)cc1)c1ccccc1,-12.2% (inactive)
14,Nc1c(S(=O)(=O)c2cccs2)c2nc3ccccc3nc2n1CC1CCCO1 (stereo not given),4.2% (inactive)
15,CC(C)(C)[C@H]1C=C(C(=O)NCc2nc3ccccc3[nH]2)O[C@@H](OCc2ccc(CO)cc2)C1,9.8% (inactive)
16,O=C(CN1C(=O)S/C(=C/C=C/c2ccccc2)C1=O)Nc1ccc(C(=O)O)cc1,-12.3% (inactive)
17,CCN(c1ccccc1)S(=O)(=O)c1ccc(Cl)c(NC(=O)CSc2n[nH]c(N)n2)c1,0.7% (inactive)
18,Cc1ccc2nc(/C(C#N)=C/c3ccccc3C(=O)O)[nH]c2c1,-7.1% (inactive)
19,O=[N+]([O-])c1ccc2[nH]nc(-c3ccccc3)c2c1,-6.7% (inactive)
20,COc1ccc(C2c3c(ccc4ccccc34)Oc3ncn4nc(CO/N=C/c5ccccc5)nc4c32)cc1 (stereo not given),-1.8% (inactive)
21,CCCCOc1ccc(C2C3CN(C(=O)OCC)CC=C3C(C#N)=C(N)C2(C#N)C#N)cc1OC (stereo not given),-1.9% (inactive)
22,CC(=O)N1CC=C2C(C#N)=C(N)C(C#N)(C#N)[C@H](c3ccoc3)[C@H]2C1,2.7% (inactive)
23,COC(=O)c1cc(OC)c(OC)cc1N1C(=O)CCCC1=O,8.7% (inactive)

row,Structure (SMILES),inhibition
1,FC(F)(F)c1cnc(-c2cnc3c(-c4ccc(Cl)cc4)cnn3c2)c(Cl)c1,2.1% (inactive)
2,CCN(C(=O)Cc1c(C(=O)O)n(C)c2ccccc12)c1cccc(C)c1,6.8% (inactive)
3,CCc1ccccc1NC(=O)c1cccc(NC(=O)/C=C/c2ccco2)c1,10.4% (inactive)
4,CCN(CC)c1ccc(/C=C(\C#N)c2nc(-c3cccs3)c(NC(C)=O)s2)cc1,70.6% (active)
5,O=[N+]([O-])c1c(-c2cn[nH]c2)n[nH]c1-c1cn[nH]c1,-2% (inactive)
6,Cc1ccc(OC(C)C(=O)Nc2ccc(S(=O)(=O)Nc3nccs3)cc2)cc1 (stereo not given),-8.6% (inactive)
7,CCCCc1nc(SCC(=O)Nc2cccc(Cl)c2)n[nH]1,-17% (inactive)
8,CCOc1ccccc1CNc1nnnn1C,2.8% (inactive)
9,O=C(Nc1ccc(C2=NCCN2)cc1)c1ccc(C(=O)Nc2ccc(C3=NCCN3)cc2)c(Cl)c1,101% (active)
10,CC(=O)Nc1ccc(-c2nnc(SCc3ccccc3C#N)n2C)cc1,-3.6% (inactive)
11,CCCCn1c(=N)n(CC(=O)c2ccc(OC)cc2)c2ccccc21,-0.5% (inactive)
12,CCOC(=O)N1CCN(C(=O)COC(=O)c2ccc(O)cc2O)CC1,-5.5% (inactive)
13,Cc1cc(-c2nnc(SCC(=O)Nc3ccccc3Cl)n2C)no1,18.2% (inactive)
14,CC1Sc2ccc(S(=O)(=O)CCC(=O)NCc3ccc(Cl)cc3)cc2NC1=O (stereo not given),7.8% (inactive)
15,O=C(/C=C\c1ccco1)c1ccc(NC(=O)c2ccco2)cc1,15.5% (inactive)
16,COc1ccc(C)cc1Nc1n[n+](-c2ccccc2)c(-c2ccc(C(=O)O)cc2)s1,7.9% (inactive)
17,CCCC1C2CN(C(C)=O)CC=C2C(C#N)=C(N)C1(C#N)C#N (stereo not given),8.7% (inactive)
18,COc1ccc(OC)c(N(CC(=O)Nc2ccc3c(c2)OCCO3)S(C)(=O)=O)c1,-8.2% (inactive)
19,Cc1[nH][nH]c(=O)c1N=Nc1ccc(Cl)cc1,-3.2% (inactive)
20,COc1ccccc1N1CCN(CCCn2c(=S)[nH]c3ccccc3c2=O)CC1,-1.1% (inactive)
21,CN1CCc2nc(NC(=O)c3cccc(OC(F)F)c3)sc2C1,4.4% (inactive)
22,CCCN1C(=O)/C(=C/c2c(N3CCNC(=O)C3CC(=O)OC)nc3c(C)cccn3c2=O)SC1=S (stereo not given),12.4% (inactive)
23,N#Cc1cccc(NC(=O)NCCc2c[nH]c3ccccc23)c1,-5.4% (inactive)

row,Structure (SMILES),inhibition
1,NC(=O)c1cc2cc([N+](=O)[O-])ccc2oc1=O,-20% (inactive)
2,CC1(C)CC(NCCN2CCN(C3=CC(=C(C#N)C#N)CC(C)(C)C3)CC2)=CC(=C(C#N)C#N)C1,-1% (inactive)
3,CCOC(=O)C1=C(O)c2ccccc2C(=O)/C1=C\c1ccc(CC)cc1,31.1% (inactive)
4,N=c1c2c3c(sc2ncn1N)CCC3,4.1% (inactive)
5,COc1ccc(C(=O)Nc2ccc(Cl)cc2C(=O)NCc2ccco2)cc1,14% (inactive)
6,CCOC(=O)c1cnn(CCOC(=O)C2CC2)c1NC(=O)C1CC1,-5.8% (inactive)
7,Cc1ccc(S(=O)(=O)N(C)c2ccc(C(=O)NCCc3ccccc3)cc2)cc1,3.9% (inactive)
8,Cc1cccc(NC(=O)C2CCN(S(=O)(=O)c3cccc4nonc34)CC2)c1,-1.2% (inactive)
9,CC(C)N1C(=O)S/C(=C\c2ccc(-c3ccc(Cl)c(C(=O)O)c3)o2)C1=O,-27.6% (inactive)
10,C/C(=N/NC(=O)CNC(=O)C1COc2ccccc2O1)c1cccc(O)c1 (stereo not given),0.2% (inactive)
11,Cc1ccc2oc(C(=O)Nc3ccc(S(=O)(=O)Nc4ncccn4)cc3)c(C)c2c1,18.7% (inactive)
12,CC(C)(C)OC(=O)N1CC=C2C(C#N)=C(N)C(C#N)(C#N)[C@H](c3cccnc3)[C@H]2C1,3.8% (inactive)
13,COC(=O)c1cnn(-c2ccccc2)c1/C=N/NC(=S)Nc1ccc(Cl)cc1,-10.9% (inactive)
14,Cc1ccccc1Nc1nnc(SCC(=O)NCc2cccs2)s1,0% (inactive)
15,O=C(CSCc1ccc(Cl)cc1)Nc1ccc(Br)cc1C(=O)O,2.2% (inactive)
16,COc1ccc(-n2c(C)nnc2SCC(=O)N2CCOCC2)cc1,-0.9% (inactive)
17,NNC(=O)c1oc2nc(-c3ccco3)cc(-c3ccco3)c2c1N,92.5% (active)
18,COc1cc(C2C3CN(C)CC=C3C(C#N)=C(N)C2(C#N)C#N)ccc1OC(C)C (stereo not given),16.1% (inactive)
19,COc1ccc(CC(=O)OCC(=O)NC(=O)NC2CCCCC2)cc1,6.4% (inactive)
20,Cc1nn(-c2ccccc2)nc1C(N)=O,12.1% (inactive)
21,COC(=O)c1cc(NC(=O)c2ccccc2)c(=O)oc1C,-9.4% (inactive)
22,COc1ccc2nc(C)cc(NCc3cccc(C(F)(F)F)c3)c2c1,-5.8% (inactive)
23,CCCc1c(O)nc(SCC(=O)NCc2ccco2)[nH]c1=O,-14.7% (inactive)

row,Structure (SMILES),inhibition
1,CCN1CC=C2C(C#N)=C(N)C(C#N)(C#N)C(CCc3ccccc3)C2C1 (stereo not given),90.4% (active)
2,O=C(NNC(=S)Nc1ccc(F)cc1F)c1ccco1,-12.7% (inactive)
3,COC(=O)c1cc(NC2c3ccccc3C(=O)N2c2cccnc2)cc(C(=O)OC)c1 (stereo not given),-4% (inactive)
4,COc1ccc(N=C2S/C(=C\c3ccc(OCC(=O)O)cc3)C(=O)N2CCc2c[nH]c3ccccc23)cc1,-10.9% (inactive)
5,O=C(Nc1ccc(S(=O)(=O)Nc2ccccc2)cc1)c1ccc(CN2CCOCC2)cc1,-0.3% (inactive)
6,COc1cccc(C2N=C(c3ccccc3C)NO2)c1OC (stereo not given),13.2% (inactive)
7,COc1ccc(NC(=S)N(CCN2CCOCC2)Cc2cc3cc4c(cc3[nH]c2=O)OCO4)cc1,-1.5% (inactive)
8,Cc1[nH]c2ccccc2c1/C=C/c1cc[n+](C)cc1,71.2% (active)
9,CC(C)NCCOCCOc1ccccc1F,12.6% (inactive)
10,COc1cc(/C=N/O)ccc1OCc1ccccc1Cl,-5.4% (inactive)
11,COC(=O)c1sc(N2C(=O)C(O)=C(C(=O)c3ccc(C)o3)C2c2ccc([N+](=O)[O-])cc2)nc1C (stereo not given),-3.4% (inactive)
12,O=C(Cn1cncn1)N/N=C/c1cccnc1,-13.5% (inactive)
13,CC(C)c1ccc(C(=O)NC(=S)Nc2ccc3[nH]c(=O)[nH]c3c2)cc1,-6.7% (inactive)
14,O=C1C(=O)N(CCN2CCOCC2)C(c2cccc(Cl)c2)/C1=C(\O)c1ccc2c(c1)OCCO2 (stereo not given),-1.2% (inactive)
15,CCOC(=O)N1CCN(C(=O)C2CCN(S(=O)(=O)c3ccc(OCC)cc3)CC2)CC1,10.5% (inactive)
16,CCOc1ccc(/C=N/NC(=O)Cc2csc(Nc3cccc(C(F)(F)F)c3)n2)c(OCC)c1,-0.3% (inactive)
17,CCOC(=O)N1CC=C2C(C#N)=C(N)C(C#N)(C#N)[C@H](c3ccccc3OCC)[C@H]2C1,2.1% (inactive)
18,Nc1c(C(=O)Nc2nccs2)sc2nc(-c3cccs3)cc(C(F)(F)F)c12,14.2% (inactive)
19,Cn1c(SCc2ccc(Br)cc2)nc2c(c1=O)SCC2,-9.1% (inactive)
20,COc1ccc([C@@H]2[C@H]3CN(C(C)=O)CC=C3C(C#N)=C(N)C2(C#N)C#N)c2ccccc12,-18.9% (inactive)
21,COc1ccccc1N=Nc1ccc(N)c(C)c1,5.6% (inactive)
